Reference: PubChem BioAssay
Where “and” joins values, the source holds several entries; their conditions need not be identical. Identical values can stand only once. Inconclusive results are not listed. Calls of active or inactive are those of the source.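 Rule for the calls, unless noted: active = normalized viability below 100% at a tested concentration; inactive = the rest.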

How the values were obtained:
[1] = growth inhibition of DIPG glioma cells, dose response, cell-based, SU-DIPG-XVII, MIPE5.0, CellTiter-Glo, qHTS (AID 1347060; cut-off not given, nearly all actives have AC50 up to about 26 µM;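 for AC50: cells exposed to compound for 48 hours before viability readout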); details: SU-DIPG-XVII viability, CellTiter-Glo ATP luminescence
[2] = growth inhibition of DIPG glioma cells, dose response, cell-based, JHH-DIPG-1, MIPE4.0, CellTiter-Glo, qHTS (AID 1347062; cut-off not given, nearly all actives have AC50 up to about 27 µM;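 for AC50: cells exposed to compound for two days before readout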); details: JHH-DIPG-1 viability, CellTiter-Glo ATP luminescence
[3] = growth inhibition of DIPG glioma cells, dose response, cell-based, SU-DIPG-IV, MIPE4.0, CellTiter-Glo, qHTS (AID 1347063; cut-off not given, nearly all actives have AC50 up to about 30 µM;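 note: compound exposure lasted 48 hours before the viability readout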); details: SU-DIPG-IV viability, CellTiter-Glo ATP luminescence
[4] = viability loss in pontine glioma line – cell-based, SU-DIPG-XXV, MIPE5.0, CellTiter-Glo, qHTS, dose response (AID 1347065; cut-off not given, nearly all actives have AC50 up to about 26 µM;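 note: cells exposed to compound for 48 hours before ATP readout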); details: CellTiter-Glo ATP luminescence
[5] = SU-DIPG-VI glioma cell viability, MIPE4.0 library, CellTiter-Glo luminescence, qHTS (AID 1347066; cut-off not given, nearly all actives have AC50 up to about 30 µM;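 note: cells exposed to compound for 48 hours before readout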); details: CellTiter-Glo ATP luminescence
[6] = JHH-DIPG-1 glioma cell viability, MIPE5.0 library, CellTiter-Glo luminescence, qHTS (AID 1347067; cut-off not given, nearly all actives have AC50 up to about 26 µM;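 note: cells exposed to compound for 48 hours before readout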); details: JHH-DIPG-1 glioma viability, CellTiter-Glo ATP luminescence
[7] = modifiers of HSF1 nuclear foci, imaging, Selleck Cancer Library (AID 1347162; in the data active = plate-normalised HSF1 focus index below about 0.46); details: human cells, at 10 µM; SSMD: measured here: HSF1 foci SSMD mean; cell count: measured here: cell number; plate-normalised HSF1 focus index: stronger effect = lower value
[8] = LFS_MB_P medulloblastoma growth inhibition, cell-based, chromothripsis tumors, cisplatin or BGB combos (AID 1671449; in the data active = inhibition above about 80%;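 note: cells exposed for 96 hours; 0% = vehicle DMSO and 100% = killing by high DMSO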); details: LFS_MB_P medulloblastoma cells
[9] = HDN33 neuroblastoma growth inhibition, cell-based, chromothripsis tumors, cisplatin or BGB combos (AID 1671450; in the data active = inhibition above about 80%;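 note: cells exposed to compound for four days; 0% = vehicle DMSO and 100% = cell killing by high DMSO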); details: HDN33 neuroblastoma cells, stronger effect = higher value
[10] = ICB984 medulloblastoma cell growth inhibition, synergistic combos for chromothripsis tumors, cisplatin or BGB combos (AID 1671451; call rule not given here;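 note: cells exposed for 96 hours before readout; 0% = vehicle DMSO and 100% = killing by high DMSO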); details: ICB984 medulloblastoma cells, drug combinations, stronger effect = higher value
[11] = HTB85 osteosarcoma cell growth inhibition, synergistic combos for chromothripsis tumors, BGB or cisplatin IC20 combos (AID 1671453; in the data active = inhibition above about 80%;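 note: cells exposed for 96 hours before readout; 0% = vehicle DMSO and 100% = high DMSO killing control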); details: HTB85 osteosarcoma cells, drug combinations, stronger effect = higher value
[12] = MDA-MB-436 breast carcinoma cell growth inhibition, synergistic combos for chromothripsis tumors, BGB or cisplatin combos (AID 1671458; call rule not given here;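 note: cells exposed for 96 hours; 0% = vehicle DMSO and 100% = killing by high DMSO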); details: MDA-MB-436 breast carcinoma growth inhibition, drug combinations, stronger effect = higher value
[13] = growth inhibition of BT084 medulloblastoma cells, cell-based, ICGC_MB145, cisplatin and BGB IC40 combos (AID 1671461; in the data active = inhibition above about 80%;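 note: cells exposed to drugs for 96 hours; 0% = vehicle DMSO and 100% = high DMSO full killing control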); details: drug combinations, stronger effect = higher value
[14] = growth inhibition of RCMB18 medulloblastoma cells, cell-based, cisplatin and BGB IC40 combos (AID 1671462; in the data active = inhibition above about 80%;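 note: cells exposed to compound for four days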); details: stronger effect = higher value
[15] = growth inhibition of CRL1545 osteosarcoma cells, cell-based, cisplatin and BGB IC20 combos (AID 1671464; in the data active = inhibition above about 80%;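 note: cells exposed to compound for 96 hours before readout; 0% = vehicle DMSO and 100% = high DMSO killing control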); details: stronger effect = higher value
[16] = SU-DIPG-XXV glioma cell viability, MIPE5.0 library, qHTS (AID 1347068; cut-off not given, nearly all actives have IC50 up to about 30 µM;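 note: cells exposed to compound for 48 hours before viability readout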)
[17] = ovarian cancer cell viability with rucaparib, profiling panel, oncology-focused library, rucaparib conditional (AID 1508598); details: patient-derived ovarian cancer cells, CellTiter-Glo viability, 144 h, stronger effect = lower value
[18] = measured here: with BGB IC20 combination, at 0.5 µM
[19] = measured here: with cisplatin IC20 combination, at 0.5 µM

C[C@]1(c2nc3c(C(N)=O)cccc3[nH]2)CCCN1
outcome [1]: inactive | outcome [2]: inactive | outcome [3]: inactive | outcome [4]: inactive | outcome [5]: inactive | outcome [6]: inactive | SSMD [7]: 0.253 | cell count [7]: 7190 | plate-normalised HSF1 focus index [7]: 1.01 (inactive) | inhibition ([8]; at 0.5 µM, stronger effect = higher value): -27.2% (inactive) and -25.3% (inactive) | inhibition ([8]; measured here: combination with BGB IC20, at 0.005 µM): -35.2% and -15.1% | inhibition ([8]; measured here: combination with BGB IC40, at 0.005 µM): -26.8% and -17.3% | inhibition ([8]; measured here: combination with BGB IC40, at 0.05 µM): -28.3% and -28.8% | inhibition ([8]; measured here: combination with cisplatin, at 0.5 µM, stronger effect = higher value): -54% and -57% | inhibition ([8]; measured here: combination with cisplatin, at 5 µM, stronger effect = higher value): -58.4% and -45% | inhibition ([9]; BGB combo, at 5 µM): -41.3% and 0.864% | inhibition ([9]; at 0.5 µM): -26.5% (inactive) and -7.62% (inactive) | inhibition ([9]; cisplatin combo, at 5 µM): -8.25% and -1.94% | inhibition [9, 18]: -35.3% and -12.7% | inhibition [9, 19]: -24.4% and -3.22% | inhibition ([9]; single agent, at 5 µM): -21.8% and -0.922% | inhibition ([10]; BGB IC20 combo, at 0.005 µM): -10.4% and 0.353% | inhibition ([10]; BGB IC40 combo, at 0.005 µM): -32.9% and -29.7% | inhibition ([10]; BGB IC40 combo, at 0.05 µM): -67.4% and -16% | inhibition ([10]; at 0.5 µM): -18.7% (inactive) and -15.6% (inactive) | inhibition ([10]; cisplatin combo, at 0.05 µM): -73.4% and -19.3% | inhibition ([10]; cisplatin combo, at 0.5 µM): -14.2% and -3.56% | inhibition ([10]; cisplatin combo, at 5 µM): -53.1% and -59.6% | inhibition ([10]; measured here: 5 uM single agent, at 5 µM): -10.3% and -11.7% | inhibition ([11]; at 0.5 µM): -20.2% (inactive) and -2.71% (inactive) | inhibition ([11]; measured here: with BGB IC20, at 0.5 µM): -24.9% and -6.8% | inhibition ([11]; measured here: with BGB IC20, at 5 µM): -10.1% and -13% | inhibition ([11]; measured here: with cisplatin IC20, at 0.5 µM): -31.1% and -8.43% | inhibition ([11]; measured here: with cisplatin IC20, at 5 µM): -30% and -31.9% | inhibition ([11]; single agent, at 5 µM): -4.02% and -2.12% | inhibition ([12]; at 0.5 µM): -1.32% (inactive) and -13.2% (inactive) | inhibition ([12]; measured here: BGB combination, at 0.5 µM): -3.82% and -21.5% | inhibition ([12]; measured here: BGB combination, at 5 µM): -15.2% and -14.8% | inhibition ([12]; measured here: cisplatin combination, at 0.5 µM): -9.15% and -22.2% | inhibition ([12]; measured here: cisplatin combination, at 5 µM): 7.37% and -17% | inhibition ([13]; at 0.5 µM): -14.1% (inactive) and -22% (inactive) | inhibition ([13]; cisplatin combination, at 0.5 µM): -37.9% and -21.6% | inhibition ([13]; cisplatin combination, at 5 µM): 2.98% and -9.14% | inhibition ([13]; measured here: BGB IC40 combination 0.05 uM, at 0.05 µM): 13.6% and 2.76% | inhibition ([13]; single agent, at 5 µM): -8.42% and -18.5% | inhibition ([14]; at 0.5 µM): -11.5% (inactive) and -16.6% (inactive) | inhibition ([14]; cisplatin combo, at 5 µM): -70.2% and -50.3% | inhibition ([14]; measured here: BGB IC40 combination, at 0.05 µM): -22.5% and 6.81% | inhibition ([14]; measured here: combination with cisplatin, at 0.5 µM): -15.1% | inhibition ([14]; single agent, at 5 µM): -28.5% and -25.1% | inhibition ([15]; at 0.5 µM): -23.7% (inactive) and 9.34% (inactive) | inhibition [15, 18]: -29.8% and -8.71% | inhibition [15, 19]: -22.5% and 16.5% | inhibition ([15]; single agent, at 0.05 µM): -19.2% and -14.5% | inhibition ([15]; single agent, at 5 µM): -45.7% and -33.6%

CC1(C)CCC(c2ccc(Cl)cc2)=C(CN2CCN(c3ccc(C(=O)NS(=O)(=O)c4ccc(N[C@H](CCN5CCOCC5)CSc5ccccc5)c(S(=O)(=O)C(F)(F)F)c4)cc3)CC2)C1
AC50 [1]: 8.33 µM (active) | AC50 [2]: 18.7 µM (active) | AC50 [3]: 2.09 µM (active) | AC50 [4]: 0.148 µM (active) | AC50 [5]: 0.59 µM (active) | AC50 [6]: 7.42 µM (active) | IC50 [16]: 3.32 µM (active) | SSMD [7]: -3.49 | cell count [7]: 6830 | plate-normalised HSF1 focus index [7]: 0.875 (inactive) | viability ([17]; at 0.000305 µM, OCI-C5x cells, with rucaparib 10 µM, 100% = cells with rucaparib alone): 37.1% (active) | viability ([17]; at 0.000305 µM, OCI-C5x cells, without rucaparib): 78.4% (active) | viability ([17]; at 0.000305 µM, OCI-P5x cells, with rucaparib 20 µM, 100% = cells with rucaparib alone): 132% (inactive) | viability ([17]; at 0.000305 µM, OCI-P5x cells, without rucaparib): 120% (inactive) | viability ([17]; at 0.00122 µM, OCI-C5x cells, with rucaparib 10 µM, 100% = cells with rucaparib alone): 12.7% (active) | viability ([17]; at 0.00122 µM, OCI-C5x cells, without rucaparib): 34.9% (active) | viability ([17]; at 0.00122 µM, OCI-P5x cells, with rucaparib 20 µM, 100% = cells with rucaparib alone): 118% (inactive) | viability ([17]; at 0.00122 µM, OCI-P5x cells, without rucaparib): 106% (inactive) | viability ([17]; at 0.00488 µM, OCI-C5x cells, with rucaparib 10 µM, 100% = cells with rucaparib alone): 32.2% (active) | viability ([17]; at 0.00488 µM, OCI-C5x cells, without rucaparib): 62.4% (active) | viability ([17]; at 0.00488 µM, OCI-P5x cells, with rucaparib 20 µM, 100% = cells with rucaparib alone): 127% (inactive) | viability ([17]; at 0.00488 µM, OCI-P5x cells, without rucaparib): 105% (inactive) | viability ([17]; at 0.0195 µM, OCI-C5x cells, with rucaparib 10 µM, 100% = cells with rucaparib alone): 19.9% (active) | viability ([17]; at 0.0195 µM, OCI-C5x cells, without rucaparib): 46.8% (active) | viability ([17]; at 0.0195 µM, OCI-P5x cells, with rucaparib 20 µM, 100% = cells with rucaparib alone): 110% (inactive) | viability ([17]; at 0.0195 µM, OCI-P5x cells, without rucaparib): 101% (inactive) | viability ([17]; at 0.0781 µM, OCI-C5x cells, with rucaparib 10 µM, 100% = cells with rucaparib alone): 14.8% (active) | viability ([17]; at 0.0781 µM, OCI-C5x cells, without rucaparib): 15.9% (active) | viability ([17]; at 0.0781 µM, OCI-P5x cells, with rucaparib 20 µM, 100% = cells with rucaparib alone): 110% (inactive) | viability ([17]; at 0.0781 µM, OCI-P5x cells, without rucaparib): 102% (inactive) | viability ([17]; at 0.313 µM, OCI-C5x cells, with rucaparib 10 µM, 100% = cells with rucaparib alone): 10.6% (active) | viability ([17]; at 0.313 µM, OCI-C5x cells, without rucaparib): 18.4% (active) | viability ([17]; at 0.313 µM, OCI-P5x cells, with rucaparib 20 µM, 100% = cells with rucaparib alone): 100% (inactive) | viability ([17]; at 0.313 µM, OCI-P5x cells, without rucaparib): 92.1% (active) | viability ([17]; at 1.25 µM, OCI-C5x cells, with rucaparib 10 µM, 100% = cells with rucaparib alone): 10.8% (active) | viability ([17]; at 1.25 µM, OCI-C5x cells, without rucaparib): 15.2% (active) | viability ([17]; at 1.25 µM, OCI-P5x cells, with rucaparib 20 µM, 100% = cells with rucaparib alone): 90.1% (active) | viability ([17]; at 1.25 µM, OCI-P5x cells, without rucaparib): 88.9% (active) | viability ([17]; at 5 µM, OCI-C5x cells, with rucaparib 10 µM, 100% = cells with rucaparib alone): 4.72% (active) | viability ([17]; at 5 µM, OCI-C5x cells, without rucaparib): 11.9% (active) | viability ([17]; at 5 µM, OCI-P5x cells, with rucaparib 20 µM, 100% = cells with rucaparib alone): 0.895% (active) | viability ([17]; at 5 µM, OCI-P5x cells, without rucaparib): 10.5% (active)
